# In PubChem BioAssay (NCI):
# This is part of a sample that, as a whole, favours compounds with a hit. Of some 79,000 tested, about 15% had one in any assay. Activity calls are given as the source filed them. Cut-off read from the data, not from the text of the source: active = growth inhibition above about 70%; inactive = the rest.
# Assay: NCI Yeast Anticancer Drug Screen. Data for the bub3 strain (AID 167)
# Details: S. cerevisiae bub3 mutant strain, at 50.0 µM, hits give high values
# In short: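 Part of a panel of yeast mutants defective in DNA damage repair or cell cycle regulation. Each strain is grown with compound, and inhibition is calculated relative to solvent-treated cultures.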
row,SMILES,growth inhibition
1,O=C(O)/C=C/C(=O)Nc1cccc2ccccc12,55% (inactive)
2,CCCCCN=C(C)C(C)=NCCCCC,96.8% (active)
3,Oc1ccc(N=Nc2ccccc2)c(O)c1.Oc1ccc(N=Nc2ccccc2)c(O)c1.[Cu],97% (active)
4,NNc1c(Cl)cc(Cl)cc1Cl,99.2% (active)
5,C=C1C[C@H](O)[C@H]2C(C[Se]c3ccccc3)C(=O)O[C@@H]2[C@H]2[C@H](C)C(O)C[C@@H]12 (stereo not given in full),21.8% (inactive)
6,O=C(CBr)Oc1ccc(-c2cccc(Br)c2)cc1,99.6% (active)
7,CCCCC1=NCCc2c1cc1c([nH]c3ccccc31)c2C,76% (active)
8,CCOC(=O)NC(=S)Nc1ccsc1,24.8% (inactive)
9,CCCCCCCCCCCCCCCCNC(C)c1ccccc1 (stereo not given),99% (active)
10,Cc1ccc(C2(O)CC(c3ccc([N+](=O)[O-])o3)=NN2C(=O)COc2ccc(Cl)cc2)cc1 (stereo not given),37.6% (inactive)
11,CCOC(=O)/C(C#N)=C/c1ccccc1Br,1.2% (inactive)
12,CCCCCCCCCCCCCCCCNCCCCCCCC(=O)O,39.2% (inactive)
13,CC[N+]1(C)CCC(O)(c2ccc(Cl)c(Cl)c2)C(C(=O)c2ccc(Cl)c(Cl)c2)C1 (stereo not given),98.8% (active)
14,CC(=O)Nc1nnc(-c2coc3ccccc3c2=O)s1,15.4% (inactive)
15,CCC(C)(C)NCCCCCNc1cc(OC)cc2cccnc12,79% (active)
16,CSC(=Nc1ccccc1)/N=C(\SCc1ccccc1)N(C)C,99.5% (active)
17,N=Cc1cc([N+](=O)[O-])ccc1O,71.3% (active)
18,CCCCCCCC(=O)/C=C/c1ccc(C)cc1,65.8% (inactive)
19,Cc1ccc(S(=O)(=O)N/N=C2/CC[C@H](C(C)(C)C)C[C@@H]2C)cc1,84.7% (active)
20,Nc1ccc2c(c1)CCc1ccccc1-2,81.5% (active)

row,SMILES,growth inhibition
1,CN(C)CCC(=O)[C@@]1(O)CC[C@H]2[C@@H]3CC=C4C[C@@H](O)CC[C@]4(C)[C@H]3CC[C@@]21C,49.1% (inactive)
2,CC(=O)OC1COC(N2C(=O)C(=O)c3cc(Br)ccc32)C(OC(C)=O)C1OC(C)=O (stereo not given),25.4% (inactive)
3,Cc1ccc(N2CCN(c3c(N)cncc3Br)CC2)cc1,96% (active)
4,O=C(O)c1ccccc1SC(Sc1ccccc1C(=O)O)c1cccc(Cl)c1,81.5% (active)
5,CC[N+](C)(CC)CCC(=O)/C=C/c1ccccc1,76.5% (active)
6,COc1ccc(C(C)c2cc3c(cc2OC/C(C)=N/NC(N)=O)OCO3)cc1 (stereo not given),88.1% (active)
7,CN=C(N)N/N=C(\C)c1ccc2c(c1)Cc1cc(Cl)ccc1-2,98.7% (active)
8,CCCCCCCCN/N=C(/C)CCCCCO,15.9% (inactive)
9,O=[N+]([O-])c1cccc2c(O)cccc12,47.2% (inactive)
10,O=C1C(=O)c2ccccc2C(O)=C1Sc1ccccc1,93.7% (active)
11,CC(=O)N(O)c1ccc2c(c1)Cc1cc(F)ccc1-2,97.8% (active)
12,CC12CCC(=O)C=C1CCC1C2CCC2(C)C(c3cnc[nH]3)CCC12 (stereo not given),69.5% (inactive)
13,O=C1OC(C2OC(=O)C(=O)C2C(=O)c2ccc(Cl)c(Cl)c2)C(C(=O)c2ccc(Cl)c(Cl)c2)C1=O (stereo not given),55.2% (inactive)
14,CC/C(C)=C1\CCC(CN2CCOCC2)C1=O (stereo not given),62.9% (inactive)
15,COc1ccc(C2CC(=O)CC(=O)C2)cc1,16% (inactive)
16,Cc1ccc(O)c(C(c2ccc([N+](=O)[O-])cc2)c2cc(C)ccc2O)c1,90.9% (active)
17,O=C1OS(=O)(=O)c2cc3c(cc21)C1C(C2C3C3(Cl)C(Cl)=C(Cl)C2(Cl)C3(Cl)Cl)C2(Cl)C(Cl)=C(Cl)C1(Cl)C2(Cl)Cl (stereo not given),74% (active)
18,CCOC(=O)C1SC(=S)N(C)C1=O (stereo not given),99.4% (active)
19,O=C(c1ccc(Cl)c([N+](=O)[O-])c1)c1ccc(Cl)c([N+](=O)[O-])c1,96.2% (active)
20,Cc1cc[c]([Sn]([Cl])([O][Sn]([Cl])([c]2ccc(C)cc2)[c]2ccc(C)cc2)[c]2ccc(C)cc2)cc1,86.7% (active)

# Assay: NCI Yeast Anticancer Drug Screen. Data for the mlh1 rad18 strain (AID 175)
# Details: S. cerevisiae mlh1 rad18 strain growth inhibition; at 5.0 µM (retest, dose inferred, filed as 0.5); hits give high values
# In short: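 A repair-deficient yeast strain is exposed to test compound, and growth is scored relative to vehicle-treated controls.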
row,SMILES,growth inhibition
1,O=C(O)/C=C/C(=O)Nc1cccc2ccccc12,26% (inactive)
2,CCCCCN=C(C)C(C)=NCCCCC,-9% (inactive)
3,Oc1ccc(N=Nc2ccccc2)c(O)c1.Oc1ccc(N=Nc2ccccc2)c(O)c1.[Cu],12% (inactive)
4,NNc1c(Cl)cc(Cl)cc1Cl,51% (inactive)
5,C=C1C[C@H](O)[C@H]2C(C[Se]c3ccccc3)C(=O)O[C@@H]2[C@H]2[C@H](C)C(O)C[C@@H]12 (stereo not given in full),0% (inactive)
6,O=C(CBr)Oc1ccc(-c2cccc(Br)c2)cc1,4% (inactive)
7,CCCCC1=NCCc2c1cc1c([nH]c3ccccc31)c2C,3% (inactive)
8,CCOC(=O)NC(=S)Nc1ccsc1,-7% (inactive)
9,CCCCCCCCCCCCCCCCNC(C)c1ccccc1 (stereo not given),-2% (inactive)
10,Cc1ccc(C2(O)CC(c3ccc([N+](=O)[O-])o3)=NN2C(=O)COc2ccc(Cl)cc2)cc1 (stereo not given),43% (inactive)
11,CCOC(=O)/C(C#N)=C/c1ccccc1Br,-9% (inactive)
12,CCCCCCCCCCCCCCCCNCCCCCCCC(=O)O,2% (inactive)
13,CC[N+]1(C)CCC(O)(c2ccc(Cl)c(Cl)c2)C(C(=O)c2ccc(Cl)c(Cl)c2)C1 (stereo not given),7% (inactive)
14,CC(=O)Nc1nnc(-c2coc3ccccc3c2=O)s1,2% (inactive)
15,CCC(C)(C)NCCCCCNc1cc(OC)cc2cccnc12,2% (inactive)
16,CSC(=Nc1ccccc1)/N=C(\SCc1ccccc1)N(C)C,44% (inactive)
17,N=Cc1cc([N+](=O)[O-])ccc1O,12% (inactive)
18,CCCCCCCC(=O)/C=C/c1ccc(C)cc1,-128% (inactive)
19,Cc1ccc(S(=O)(=O)N/N=C2/CC[C@H](C(C)(C)C)C[C@@H]2C)cc1,-1% (inactive)
20,Nc1ccc2c(c1)CCc1ccccc1-2,2% (inactive)

row,SMILES,growth inhibition
1,CN(C)CCC(=O)[C@@]1(O)CC[C@H]2[C@@H]3CC=C4C[C@@H](O)CC[C@]4(C)[C@H]3CC[C@@]21C,16% (inactive)
2,CC(=O)OC1COC(N2C(=O)C(=O)c3cc(Br)ccc32)C(OC(C)=O)C1OC(C)=O (stereo not given),-2% (inactive)
3,Cc1ccc(N2CCN(c3c(N)cncc3Br)CC2)cc1,-4% (inactive)
4,O=C(O)c1ccccc1SC(Sc1ccccc1C(=O)O)c1cccc(Cl)c1,15% (inactive)
5,CC[N+](C)(CC)CCC(=O)/C=C/c1ccccc1,11% (inactive)
6,COc1ccc(C(C)c2cc3c(cc2OC/C(C)=N/NC(N)=O)OCO3)cc1 (stereo not given),61% (inactive)
7,CN=C(N)N/N=C(\C)c1ccc2c(c1)Cc1cc(Cl)ccc1-2,9% (inactive)
8,CCCCCCCCN/N=C(/C)CCCCCO,-1% (inactive)
9,O=[N+]([O-])c1cccc2c(O)cccc12,0% (inactive)
10,O=C1C(=O)c2ccccc2C(O)=C1Sc1ccccc1,34% (inactive)
11,CC(=O)N(O)c1ccc2c(c1)Cc1cc(F)ccc1-2,49% (inactive)
12,CC12CCC(=O)C=C1CCC1C2CCC2(C)C(c3cnc[nH]3)CCC12 (stereo not given),41% (inactive)
13,O=C1OC(C2OC(=O)C(=O)C2C(=O)c2ccc(Cl)c(Cl)c2)C(C(=O)c2ccc(Cl)c(Cl)c2)C1=O (stereo not given),12% (inactive)
14,CC/C(C)=C1\CCC(CN2CCOCC2)C1=O (stereo not given),14% (inactive)
15,COc1ccc(C2CC(=O)CC(=O)C2)cc1,-12% (inactive)
16,Cc1ccc(O)c(C(c2ccc([N+](=O)[O-])cc2)c2cc(C)ccc2O)c1,84% (active)
17,O=C1OS(=O)(=O)c2cc3c(cc21)C1C(C2C3C3(Cl)C(Cl)=C(Cl)C2(Cl)C3(Cl)Cl)C2(Cl)C(Cl)=C(Cl)C1(Cl)C2(Cl)Cl (stereo not given),63% (inactive)
18,CCOC(=O)C1SC(=S)N(C)C1=O (stereo not given),19% (inactive)
19,O=C(c1ccc(Cl)c([N+](=O)[O-])c1)c1ccc(Cl)c([N+](=O)[O-])c1,24% (inactive)
20,Cc1cc[c]([Sn]([Cl])([O][Sn]([Cl])([c]2ccc(C)cc2)[c]2ccc(C)cc2)[c]2ccc(C)cc2)cc1,26% (inactive)
